# Source: PubChem BioAssay (Tox21)
# Where “and” joins values, the source holds several entries; their conditions need not be identical. Identical values can stand only once. Records with an inconclusive call do not appear. Where a call stands in place of a potency, no number is given. The source holds several records for some structures; these can differ, active in one and inactive in another. Calls of active or inactive are those of the source. Unless noted, calls follow the shape of the dose curve; as a rule, active = well fitted curve in the direction sought with a large enough effect in the repeat runs; inconclusive = weak or mixed curves; inactive = no such curve, though single readings can be large; an effect the other way counts as inactive or inconclusive.
# Assays:
# [1] = qHTS assay for small molecule agonists of the p53 signaling pathway - cell viability (AID 651633; calls by dose curve; also: nearly all actives have a fitted effect of over 30% in size; also: potency is read from the fitted curve at half-maximal effect)
# Outline: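 p53RE-bla cells, seeded at 4,000 per well and rested 5 h at 37 C/5% CO2, received compounds in DMSO for 16 h at 37 C. CellTiter-Glo was then added, and luminescence was read after 30 min at room temperature to gauge cytotoxicity.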
# [2] = qHTS assay for small molecule disruptors of the mitochondrial membrane potential - cell viability (AID 720634; calls by dose curve; also: nearly all actives have a fitted effect of over 20% in size; also: potency is read from the fitted curve at half-maximal effect)
# Outline: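 Cytotoxicity was quantified from ATP content by CellTiter-Glo luminescence in the same wells as the MMP dye read-out. HepG2 (2,000 cells/well) were plated overnight and exposed to compounds for 1 hr at 37 C.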
# [3] = target: Glucocorticoid receptor (Homo sapiens) (UniProt P04150); assay: qHTS assay to identify small molecule agonists of the glucocorticoid receptor (GR) signaling pathway (AID 720691; active = well fitted activation curve with a large enough effect in the signal ratio in the repeat runs, not every such curve was filed as active; the % refers to the signal ratio; also: potency is read from the fitted curve at half-maximal effect)
# Outline: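 Agonist-mode qHTS in HeLa cells stably expressing a glucocorticoid-response-element beta-lactamase reporter. Fluorescence intensity read with FRET substrate (2 h, room temperature) after 18 h compound treatment at 37 C.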
# [4] = qHTS assay to identify small molecule antagonists of the estrogen receptor alpha (ER-alpha) signaling pathway using the BG1 cell line (AID 743080; calls by dose curve;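 also: BG1 cells stimulated with 17beta-estradiol alongside compound; nearly all actives have a fitted effect of over 25% in size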; also: potency is read from the fitted curve at half-maximal effect)
# Outline: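 BG1Luc4E2, endogenous ER-alpha, 4xERE-luc; 5 d charcoal-stripped FBS, phenol red free; 24 h plating; cpd + 17beta-estradiol 21.5 h, 37 C/5% CO2; CellTiter-Fluor viability 30 min, then ONE-Glo luciferase 30 min RT.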
# [5] = qHTS assay for small molecule agonists of the antioxidant response element (ARE) signaling pathway - cell viability counter screen (AID 743203; calls by dose curve; also: nearly all actives have a fitted effect of over 55% in size; also: potency is read from the fitted curve at half-maximal effect)
# Outline: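 Viability counter screen: CellTiter-Glo luminescence, read after 30 min at room temperature, in ARE-bla HepG2 wells. Compound exposure lasted 16 h at 37C/5% CO2, following a 5 h pre-incubation of the cells after plating.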
# [6] = qHTS assay to identify small molecule antagonists of the peroxisome proliferator-activated receptor delta (PPARd) signaling pathway - cell viability counter screen (AID 743213); also: nearly all actives have a fitted effect of over 50% in size; also: potency is read from the fitted curve at half-maximal effect
# Outline: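 Luminescence from CellTiter-Glo, added after the bla read and incubated 30 min at room temperature, gives viability of HEK293H PPARd-bla cells exposed to compounds for 17 h at 37 C with 300 nM L165041.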
# [7] = qHTS assay to identify small molecule antagonists of the thyroid receptor (TR) signaling pathway - cell viability counter screen (AID 743064); also: nearly all actives have a fitted effect of over 50% in size; also: potency is read from the fitted curve at half-maximal effect
# Outline: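 Same-well viability check: GH3.TRE-Luc cells stimulated with 1 nM T3 alongside test compound for 23.5 h, followed by CellTiter-Fluor fluorescence.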
# [8] = qHTS assay to identify small molecule agonists of the peroxisome proliferator-activated receptor delta (PPARd) signaling pathway - cell viability counter screen (AID 743211); also: nearly all actives have a fitted effect of over 55% in size; also: potency is read from the fitted curve at half-maximal effect
# Outline: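 Multiplexed format: after the 2 h room-temperature LiveBLAzer B/G FRET step, CellTiter-Glo was added to the same wells. Luminescence after 30 min gave cell viability; compound exposure was 17 h at 37C.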
# [9] = qHTS assay to identify small molecule agonists of the farnesoid-X-receptor (FXR) signaling pathway - cell viability counter screen (AID 743218); also: nearly all actives have a fitted effect of over 45% in size; also: potency is read from the fitted curve at half-maximal effect
# Outline: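 Viability counter screen in the same wells: CellTiter-Glo luminescence, 30 min room-temperature incubation, measured after the beta-lactamase read. Cells were GeneBLAzer FXR-UAS-bla HEK 293T, compound-treated 16 h at 37C.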
# [10] = qHTS assay to identify small molecule antagonists of the vitamin D receptor (VDR) signaling pathway - cell viability counter screen (AID 743225); also: nearly all actives have a fitted effect of over 50% in size; also: potency is read from the fitted curve at half-maximal effect
# Outline: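 Cytotoxicity toward the VDR-bla HEK 293T line was scored by ATP-based CellTiter-Glo luminescence, read in the wells already used for the beta-lactamase readout after 16 h compound treatment under 3 nM 1-alpha,25-dihydroxyvitamin D3 stimulation.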
# [11] = qHTS assay to identify small molecule phospholipidosis (PLD) inducers (AID 1259344; active = well fitted curve in the direction sought with a large enough effect; an effect the other way counts as inactive or inconclusive; also: potency is read from the fitted curve at half-maximal effect)
# Outline: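 Cells (HepG2, 900 per well) attach for 4 h, receive LipidTOX Red and compound together, incubate 24 h at 37 C, are fixed 30 min with paraformaldehyde/Hoechst, then imaged at one site per well.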
# [12] = qHTS assay for identifying genotoxic compounds that show differential cytotoxicity against isogenic chicken DT40 cell lines with known DNA damage response pathways - wild type cell line (AID 743012); also: potency is read from the fitted curve at half-maximal effect; nearly all actives have a fitted effect of over 60% in size
# Outline: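 Viability by ATP luminescence (CellTiter-Glo, 30 min RT) after 40 h compound treatment at 37 C/5% CO2, using 300 parental DNA repair-proficient DT40 cells per well.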
# [13] = tested on: thyroid hormone receptor (rat, GH3 cells); assay: qHTS assay to identify small molecule agonists of the thyroid receptor (TR) signaling pathway (AID 743066; calls by dose curve)
# [14] = qHTS assay to identify small molecule antagonists of the estrogen receptor alpha (ER-alpha) signaling pathway - cell viability counter screen (AID 743074; calls by dose curve;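 also: HEK293 cells carrying ER-alpha-UAS-bla reporter stimulated with 17beta-estradiol; nearly all actives have a fitted effect of over 45% in size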; also: potency is read from the fitted curve at half-maximal effect)
# [15] = target: Peroxisome proliferator-activated receptor delta (Homo sapiens) (UniProt Q03181); assay: qHTS assay to identify small molecule agonists of the peroxisome proliferator-activated receptor delta (PPARd) signaling pathway (AID 743212; calls by dose curve)
# Outline: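 Cells expressing a UAS-driven beta-lactamase reporter (PPARd-bla HEK293H) were given test compounds after a 5 h settle and kept at 37 C. Reporter activity was then measured as FRET fluorescence using LiveBLAzer B/G substrate.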
# [16] = qHTS assay to identify small molecule agonists of the vitamin D receptor (VDR) signaling pathway - cell viability counter screen (AID 743224); also: nearly all actives have a fitted effect of over 50% in size; also: potency is read from the fitted curve at half-maximal effect
# Outline: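 Counter screen run in the same wells as the VDR-bla reporter assay: CellTiter-Glo luminescence, 30 min at room temperature, after 16 h compound treatment at 37C of cells pre-plated for 4 h.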
# [17] = qHTS assay to identify small molecule agonists of the hypoxia (HIF-1) signaling pathway (AID 1224846; active = well fitted activation curve with a large enough effect in the signal ratio in the repeat runs, not every such curve was filed as active; the % refers to the signal ratio)
# Outline: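 Compounds added to ME-180 cells carrying hypoxia-response-element beta-lactamase reporter (0.5% dialyzed FBS, 5 h preplating), 17 h at 37C; agonist activity detected by CCF4-AM B/G FRET read-out.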
# [18] = qHTS assay to identify small molecule antagonists of the retinoid-related orphan receptor gamma (ROR-gamma) signaling pathway - cell viability counter screen (AID 1159520)
# Outline: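 Tet-on ROR gamma CHO cells (1,000/well) were plated 4 hr, given compounds in DMSO for 2 hr at 37 C, then induced with 1 uM final doxycycline for 16 hr. Viability was read as ATP by CellTiter-Glo luminescence after 30 min.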
# [19] = target: Glucocorticoid receptor (Homo sapiens) (UniProt P04150); assay: qHTS assay to identify small molecule antagonists of the glucocorticoid receptor (GR) signaling pathway (AID 720692; active = well fitted inhibition curve with a large enough effect in the signal ratio in the repeat runs, not every such curve was filed as active; the % refers to the signal ratio; also: potency is read from the fitted curve at half-maximal effect)
# Outline: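 Inhibition of dexamethasone-driven (5 nM final) beta-lactamase expression was measured in GRE-reporter HeLa cells over 18 h at 37C. Fluorescence was read after 2 h with the B/G FRET substrate at room temperature.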
# [20] = qHTS assay to identify small molecule agonists of the retinoic acid receptor (RAR) signaling pathway (AID 1159553)
# Outline: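 Luminescence was measured 30 min after luciferase reagent addition at room temperature. Before that, C3RL4 reporter cells (1,000 per well, plated overnight) were treated with compound for 6 hr at 37 C and 5% CO2.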
# Sequence of Peroxisome proliferator-activated receptor delta (Homo sapiens) (Q03181 whole entry, looked up): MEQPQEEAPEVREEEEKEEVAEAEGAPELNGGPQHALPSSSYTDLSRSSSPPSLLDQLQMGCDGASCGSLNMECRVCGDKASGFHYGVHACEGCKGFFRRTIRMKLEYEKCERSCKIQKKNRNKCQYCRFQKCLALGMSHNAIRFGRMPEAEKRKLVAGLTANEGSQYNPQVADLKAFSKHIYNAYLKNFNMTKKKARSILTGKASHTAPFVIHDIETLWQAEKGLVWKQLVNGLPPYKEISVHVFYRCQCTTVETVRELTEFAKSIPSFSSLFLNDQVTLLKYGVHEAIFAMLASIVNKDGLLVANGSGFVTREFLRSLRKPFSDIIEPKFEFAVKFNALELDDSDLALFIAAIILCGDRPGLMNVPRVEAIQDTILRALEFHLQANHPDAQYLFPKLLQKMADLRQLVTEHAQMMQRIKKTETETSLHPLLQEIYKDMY
# Sequence of Glucocorticoid receptor (Homo sapiens) (P04150 whole entry, looked up): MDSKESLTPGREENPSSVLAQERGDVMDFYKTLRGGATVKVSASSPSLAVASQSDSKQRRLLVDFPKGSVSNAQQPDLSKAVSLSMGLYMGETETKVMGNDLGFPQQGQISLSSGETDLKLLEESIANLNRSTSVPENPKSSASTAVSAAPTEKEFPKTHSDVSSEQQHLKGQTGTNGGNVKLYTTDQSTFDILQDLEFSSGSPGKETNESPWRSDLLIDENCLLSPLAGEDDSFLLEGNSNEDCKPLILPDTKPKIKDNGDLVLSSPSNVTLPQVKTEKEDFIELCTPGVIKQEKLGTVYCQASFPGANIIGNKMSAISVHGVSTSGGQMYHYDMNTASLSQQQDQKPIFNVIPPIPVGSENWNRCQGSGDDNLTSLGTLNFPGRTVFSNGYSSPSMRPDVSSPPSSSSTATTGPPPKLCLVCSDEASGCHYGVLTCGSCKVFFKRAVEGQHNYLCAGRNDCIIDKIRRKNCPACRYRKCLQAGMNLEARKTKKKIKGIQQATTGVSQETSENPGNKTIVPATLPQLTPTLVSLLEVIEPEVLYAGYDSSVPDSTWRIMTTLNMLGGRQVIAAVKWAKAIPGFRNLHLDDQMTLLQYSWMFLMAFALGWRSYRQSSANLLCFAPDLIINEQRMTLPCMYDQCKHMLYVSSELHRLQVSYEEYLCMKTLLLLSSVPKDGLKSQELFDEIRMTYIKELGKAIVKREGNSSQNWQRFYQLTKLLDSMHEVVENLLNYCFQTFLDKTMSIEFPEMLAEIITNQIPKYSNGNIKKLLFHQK
compound,measurement,setting,value
COc1cc(OC)c(OC)cc1C=O,Potency,[1],inactive
same,Potency,[2],inactive
same,Potency,[3],inactive
same,Potency,[4],inactive
same,Potency,[5],inactive
same,Potency,[6],inactive
Cc1nnc2n1-c1sc(CCc3ccc(CC(C)C)cc3)cc1C(c1ccccc1Cl)=NC2C (centres undefined),Potency,[1],23.7 µM (active)
same,Potency,[2],inactive
same,Potency,[7],15 µM (active)
same,Potency,[8],29.8 µM (active)
same,Potency,[9],33.5 µM (active)
same,Potency,[10],23.9 µM (active)
same,Potency,[11],inactive
CCOC(=O)C(O)(c1ccc(Cl)cc1)c1ccc(Cl)cc1,Potency,[1],15.5 µM (active)
same,Potency,[2],30.9 µM (active)
same,Potency,[12],6.18 µM (active) and 19.3 µM (active)
same,Potency,[7],6.18 µM (active)
same,Potency,[13],inactive
same,Potency,[14],24.8 µM (active) and inactive
same,Potency,[5],24.6 µM (active)
same,Potency,[8],13.9 µM (active) and 43.6 µM (active)
same,outcome,[15],inactive
same,Potency,[6],22.1 µM (active)
same,Potency,[9],24.8 µM (active) and inactive
same,Potency,[16],7.84 µM (active) and 43.6 µM (active)
same,Potency,[10],11.1 µM (active) and 38.9 µM (active)
same,outcome,[17],inactive
CNC(=O)Oc1cc(C)c(SC)c(C)c1,outcome,[17],inactive
CN1CSC(=S)N(C)C1,Potency,[1],inactive
same,Potency,[2],inactive
same,Potency,[3],1.94 µM (active)
same,Potency,[12],6.08 µM (active) and 5.43 µM (active)
same,Potency,[7],30.5 µM (active)
same,Potency,[13],inactive
same,Potency,[14],inactive
same,Potency,[5],inactive
same,Potency,[8],3.87 µM (active)
same,Potency,[6],7.72 µM (active) and 5.48 µM (active)
same,Potency,[9],4.87 µM (active)
same,Potency,[16],6.13 µM (active) and 3.88 µM (active)
same,Potency,[10],inactive
O=S(=O)(C(Cl)(Cl)Cl)C(Cl)(Cl)Cl,Potency,[18],17.2 µM (active)
CCC(C)=O,Potency,[19],inactive
OCC(c1ccc(Cl)cc1)c1ccc(Cl)cc1,Potency,[12],13.7 µM (active)
same,Potency,[7],61.1 µM (active)
same,Potency,[14],inactive
same,Potency,[4],68.6 µM (active)
same,Potency,[8],inactive
same,Potency,[9],inactive
same,Potency,[10],54.9 µM (active)
same,outcome,[17],inactive
c1ccc2c(c1)Sc1ccccc1N2CC1CN2CCC1CC2 (centres undefined),Potency,[2],inactive
same,Potency,[3],inactive
same,Potency,[19],21.3 µM (active)
same,Potency,[12],5.96 µM (active)
same,Potency,[14],21.3 µM (active)
same,Potency,[5],13.3 µM (active)
same,Potency,[8],10.6 µM (active)
same,Potency,[6],9.44 µM (active)
same,Potency,[9],10.6 µM (active)
same,Potency,[16],21.1 µM (active)
same,Potency,[10],21.3 µM (active)
same,outcome,[17],inactive
same,Potency,[11],3.55 µM (active)
Cc1cccc(C)c1[N+](=O)[O-],Potency,[19],inactive
Clc1ccccc1-c1ccccc1Cl,Potency,[3],inactive
same,Potency,[7],inactive
same,Potency,[14],inactive
same,Potency,[5],inactive
same,Potency,[8],inactive
same,outcome,[15],inactive
same,Potency,[6],inactive
same,Potency,[9],inactive
same,Potency,[16],inactive
same,Potency,[10],inactive
same,outcome,[20],inactive
Brc1ccc(-c2ccccc2)cc1,Potency,[19],inactive
Nc1ccc(Cl)cc1Cl,outcome,[15],inactive
CCc1cccc(C)c1N,Potency,[19],inactive
